Measured values: the supplement of paper PMC10849652
The full data set covers some 8,800 targets. This sample favours those with a hit. About 0.5% of all pairs of compound and target were hits.

Columns and labels:
Assay in all cases: log2 fold change, soluble protein after heating vs DMSO (PISA); higher = thermal stabilisation; K562 lysate, 10 uM; active = over 0.2 and 3.5 SD of the protein, either way, in both replicates (recomputed)
erlotinib = compound: C#Cc1cccc(Nc2ncnc3cc(OCCOC)c(OCCOC)cc23)c1 [erlotinib]
In short: (§1)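 Pellets of K562 cells were dounce-homogenised in PBS pH 7.4 with 1 mM MgCl2, and the crude extract was held at 1 mg/mL protein for a 30 min treatment with 10 μM compound. Aliquots were heated for 3 min over 48°C-58°C and pooled before NP-40 was added to 0.5% at 4°C. The supernatant from 21,000xg for 90 min was quantified by TMTpro 16plex LC-MS/MS with channel sums equalised. Values are reported from duplicates as log-two fold change in thermal stability relative to solvent controls.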

[1] = compound: C/C(=N\NC(=O)C1=CC(=CC=C1)S(=O)(=O)N2CCOCC2)/C3=C(C=CC(=C3)Cl)O
In short: as §1

[2] = compound: C1=CC(=CC=C1C2=NC3=C(N2)C=C(C=C3)C(=O)N)OC4=CC=C(C=C4)Cl
In short: as §1

[3] = compound: C1=CC2=C(C=CC(=C2)/C=C\3/C(=O)NC(=NCC4=CC=CS4)S3)N=C1
In short: as §1

[4] = compound: C1=CC2=NC=CN=C2C=C1/C=C/3\C(=O)NC(=O)S3
In short: as §1

[5] = compound: C1=CC=C(C=C1)C2=NC(=C(N2)C3=CC=NC=C3)C4=CC(=C(C=C4)Cl)O
In short: as §1

[6] = compound: C1=CC=C2C(=C1)C3=NNC4=CC=CC(=C43)C2=O
In short: as §1

[7] = compound: C1CCN(C1)C(=O)NC2=CC=CC(=C2)NC3=NC=C(C(=N3)NCCC4=CN=CN4)Br
In short: as §1

[8] = compound: C1CN(CCC1(CC2=CC=C(C=C2)Cl)N)C3=NC=NC4=C3C=CN4
In short: as §1

IRAK-1-4 Inhibitor I = compound: C1COCCN1CCN2C3=CC=CC=C3N=C2NC(=O)C4=CC(=CC=C4)[N+](=O)[O-] [IRAK-1-4 Inhibitor I]
In short: as §1

ibrutinib = compound: C=CC(=O)N1CCC[C@@H](n2nc(-c3ccc(Oc4ccccc4)cc3)c3c(N)ncnc32)C1 [ibrutinib]
In short: as §1

[9] = compound: CC(=O)c1cnc2ccc(-c3cc(Cl)c(O)c(Cl)c3)nc2c1N[C@H]1CC[C@H](CN(C)C)CC1
In short: as §1

ralimetinib = compound: CC(C)(C)Cn1c(N)nc2ccc(-c3[nH]c(C(C)(C)C)nc3-c3ccc(F)cc3)nc21 [ralimetinib]
In short: as §1

[10] = compound: CC(C)(O)CC(=O)NCCn1ccc2ncnc(Nc3ccc(Oc4cccc(C(F)(F)F)c4)c(Cl)c3)c21
In short: as §1

[11] = compound: CC(C)C1=C2N=C(C=C(N2N=C1)NCC3=CC=CC=C3)NCCCCCCN
In short: as §1

[12] = compound: CC1=C(C(CC(=O)N1)C2=CC=C(C=C2)C(F)(F)F)C(=O)NC3=C(C=C4C(=C3)C=NN4)F
In short: as §1

[13] = compound: CC1=C(C2=C(C=C1)C(=O)C3=CC=CC=C3N2CCCN)C
In short: as §1

[14] = compound: CC1=C(C=C(C=C1)NC(=O)C2=CC(=CC=C2)C(C)(C)C#N)NC3=CC4=C(C=C3)N=CN(C4=O)C
In short: as §1

[15] = compound: CC1=C(C=C(C=C1)NC(=O)C2=CC(=CC=C2)N(C)C)NC(=O)C3=CC=C(C=C3)O
In short: as §1

[16] = compound: CC1=CC=C(C=C1)SC2=C3C=C(SC3=CN=C2)C(=O)N
In short: as §1

Measured: log2 fold change

MTMR6 (UniProt Q9Y217)
UniProt Q9Y217, sequence (Q9Y217 whole entry, looked up): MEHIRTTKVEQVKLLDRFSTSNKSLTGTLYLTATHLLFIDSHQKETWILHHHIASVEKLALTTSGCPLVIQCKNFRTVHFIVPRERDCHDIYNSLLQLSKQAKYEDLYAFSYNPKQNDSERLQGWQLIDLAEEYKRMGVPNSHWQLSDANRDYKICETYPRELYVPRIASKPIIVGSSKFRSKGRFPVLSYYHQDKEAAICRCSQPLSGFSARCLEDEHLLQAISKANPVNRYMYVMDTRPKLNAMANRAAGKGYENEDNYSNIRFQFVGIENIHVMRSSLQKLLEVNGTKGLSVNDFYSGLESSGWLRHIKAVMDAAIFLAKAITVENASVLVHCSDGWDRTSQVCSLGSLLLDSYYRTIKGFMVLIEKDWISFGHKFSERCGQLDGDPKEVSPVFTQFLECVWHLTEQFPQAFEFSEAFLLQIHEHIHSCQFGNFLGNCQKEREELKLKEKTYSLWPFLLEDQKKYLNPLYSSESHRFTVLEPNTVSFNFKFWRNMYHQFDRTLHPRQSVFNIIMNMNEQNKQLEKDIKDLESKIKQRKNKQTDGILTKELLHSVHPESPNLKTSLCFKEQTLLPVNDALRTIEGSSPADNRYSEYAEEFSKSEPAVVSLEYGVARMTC
inactive: erlotinib 0.01 | [1] 0.044 | [2] 0.002 | [3] -0.008 | [4] -0.004 | [5] -0.009 | [6] -0.052 | [7] -0.013 | [8] 0.015 | IRAK-1-4 Inhibitor I -0.013 | ibrutinib 0.011 | [9] -0.02 | ralimetinib 0.041 | [10] 0.026 | [11] 0.043 | [12] -0.044 | [13] 0.006 | [14] 0.121 | [15] 0.011 | [16] -0.006

MSI2 (UniProt Q96DH6)
UniProt Q96DH6, sequence (Q96DH6 whole entry, looked up): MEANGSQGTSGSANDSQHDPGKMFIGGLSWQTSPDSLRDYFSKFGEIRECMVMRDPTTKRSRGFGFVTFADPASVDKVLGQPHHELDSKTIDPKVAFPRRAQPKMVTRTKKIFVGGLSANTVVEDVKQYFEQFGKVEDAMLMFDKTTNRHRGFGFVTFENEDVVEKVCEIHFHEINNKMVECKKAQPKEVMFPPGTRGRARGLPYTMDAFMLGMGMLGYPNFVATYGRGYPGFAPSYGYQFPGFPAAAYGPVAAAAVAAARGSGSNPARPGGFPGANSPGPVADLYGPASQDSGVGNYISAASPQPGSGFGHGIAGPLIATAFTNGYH
active: [14] -0.315
inactive: erlotinib -0.04 | [1] -0.277 | [2] 0.035 | [3] -0.047 | [4] 0.084 | [5] -0.034 | [6] -0.011 | [7] 0.03 | [8] 0.027 | IRAK-1-4 Inhibitor I 0.057 | ibrutinib 0.044 | [9] -0.024 | ralimetinib 0.032 | [10] -0.039 | [11] 0.015 | [12] -0.029 | [13] 0.009 | [15] 0.03 | [16] 0.054

NCAPH (UniProt Q15003)
UniProt Q15003, sequence (Q15003 whole entry, looked up): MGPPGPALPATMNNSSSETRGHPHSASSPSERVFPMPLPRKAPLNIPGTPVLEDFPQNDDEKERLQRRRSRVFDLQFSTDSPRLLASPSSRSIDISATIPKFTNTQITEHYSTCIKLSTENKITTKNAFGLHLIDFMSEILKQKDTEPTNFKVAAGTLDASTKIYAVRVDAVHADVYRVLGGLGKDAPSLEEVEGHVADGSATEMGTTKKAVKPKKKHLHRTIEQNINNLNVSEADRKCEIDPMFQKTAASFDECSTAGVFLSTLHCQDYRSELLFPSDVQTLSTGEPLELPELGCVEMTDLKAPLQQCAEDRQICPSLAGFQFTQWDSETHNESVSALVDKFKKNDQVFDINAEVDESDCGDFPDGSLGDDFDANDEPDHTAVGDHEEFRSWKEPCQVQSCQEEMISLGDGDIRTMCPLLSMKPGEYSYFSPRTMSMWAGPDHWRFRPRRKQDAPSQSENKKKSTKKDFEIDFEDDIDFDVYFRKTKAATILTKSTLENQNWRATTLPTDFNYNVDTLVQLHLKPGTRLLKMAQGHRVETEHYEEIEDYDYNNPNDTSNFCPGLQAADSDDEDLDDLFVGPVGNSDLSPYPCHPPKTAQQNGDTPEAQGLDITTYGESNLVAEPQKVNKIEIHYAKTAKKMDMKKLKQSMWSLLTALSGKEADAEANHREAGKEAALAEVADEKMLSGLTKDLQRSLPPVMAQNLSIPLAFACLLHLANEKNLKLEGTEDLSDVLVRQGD
inactive: erlotinib 0.036 | [1] -0.008 | [2] -0.006 | [3] -0.007 | [4] -0.002 | [5] -0.012 | [6] -0.063 | [7] -0.008 | [8] -0.018 | IRAK-1-4 Inhibitor I 0 | ibrutinib 0.006 | [9] 0.016 | ralimetinib -0.002 | [10] -0.031 | [11] -0.013 | [12] 0.003 | [13] -0.001 | [14] -0.003 | [15] 0.012 | [16] 0.011

OPA1 isoform 2 (UniProt O60313)
UniProt O60313, sequence (O60313 whole entry, looked up): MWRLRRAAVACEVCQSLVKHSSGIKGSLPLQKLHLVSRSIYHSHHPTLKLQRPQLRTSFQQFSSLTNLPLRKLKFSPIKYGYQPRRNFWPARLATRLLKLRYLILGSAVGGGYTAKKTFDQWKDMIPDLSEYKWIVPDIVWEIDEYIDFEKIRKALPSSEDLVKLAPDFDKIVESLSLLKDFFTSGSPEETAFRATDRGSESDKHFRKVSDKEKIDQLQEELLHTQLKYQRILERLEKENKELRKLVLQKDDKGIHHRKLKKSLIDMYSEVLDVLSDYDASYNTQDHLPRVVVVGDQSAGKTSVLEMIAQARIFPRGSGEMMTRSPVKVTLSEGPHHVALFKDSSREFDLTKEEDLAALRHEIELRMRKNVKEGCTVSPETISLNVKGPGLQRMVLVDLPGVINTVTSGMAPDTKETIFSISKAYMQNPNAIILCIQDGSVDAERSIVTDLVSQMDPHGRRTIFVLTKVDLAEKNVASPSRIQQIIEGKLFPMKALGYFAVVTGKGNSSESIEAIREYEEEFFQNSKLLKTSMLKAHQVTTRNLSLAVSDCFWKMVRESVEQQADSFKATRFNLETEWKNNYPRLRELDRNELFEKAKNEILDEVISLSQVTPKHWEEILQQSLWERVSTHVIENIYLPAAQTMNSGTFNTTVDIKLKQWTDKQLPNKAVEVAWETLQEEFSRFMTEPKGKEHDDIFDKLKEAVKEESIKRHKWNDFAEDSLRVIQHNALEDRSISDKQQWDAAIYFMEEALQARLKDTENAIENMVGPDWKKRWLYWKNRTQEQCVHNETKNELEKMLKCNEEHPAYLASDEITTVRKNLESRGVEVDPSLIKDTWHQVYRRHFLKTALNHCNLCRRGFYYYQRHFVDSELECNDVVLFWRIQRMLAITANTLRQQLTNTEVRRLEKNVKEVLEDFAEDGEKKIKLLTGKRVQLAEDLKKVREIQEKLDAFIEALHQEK
inactive: erlotinib 0.003 | [1] 0.03 | [2] -0.078 | [3] 0.024 | [4] 0.01 | [5] -0.022 | [6] -0.026 | [7] -0.015 | [8] 0.021 | IRAK-1-4 Inhibitor I 0.003 | ibrutinib -0.001 | [9] 0.006 | ralimetinib -0.004 | [10] -0.036 | [11] -0.035 | [12] 0.031 | [13] 0.026 | [14] 0.024 | [15] 0.046 | [16] 0.02

OSBP2 (UniProt Q969R2)
UniProt Q969R2, sequence (Q969R2 whole entry, looked up): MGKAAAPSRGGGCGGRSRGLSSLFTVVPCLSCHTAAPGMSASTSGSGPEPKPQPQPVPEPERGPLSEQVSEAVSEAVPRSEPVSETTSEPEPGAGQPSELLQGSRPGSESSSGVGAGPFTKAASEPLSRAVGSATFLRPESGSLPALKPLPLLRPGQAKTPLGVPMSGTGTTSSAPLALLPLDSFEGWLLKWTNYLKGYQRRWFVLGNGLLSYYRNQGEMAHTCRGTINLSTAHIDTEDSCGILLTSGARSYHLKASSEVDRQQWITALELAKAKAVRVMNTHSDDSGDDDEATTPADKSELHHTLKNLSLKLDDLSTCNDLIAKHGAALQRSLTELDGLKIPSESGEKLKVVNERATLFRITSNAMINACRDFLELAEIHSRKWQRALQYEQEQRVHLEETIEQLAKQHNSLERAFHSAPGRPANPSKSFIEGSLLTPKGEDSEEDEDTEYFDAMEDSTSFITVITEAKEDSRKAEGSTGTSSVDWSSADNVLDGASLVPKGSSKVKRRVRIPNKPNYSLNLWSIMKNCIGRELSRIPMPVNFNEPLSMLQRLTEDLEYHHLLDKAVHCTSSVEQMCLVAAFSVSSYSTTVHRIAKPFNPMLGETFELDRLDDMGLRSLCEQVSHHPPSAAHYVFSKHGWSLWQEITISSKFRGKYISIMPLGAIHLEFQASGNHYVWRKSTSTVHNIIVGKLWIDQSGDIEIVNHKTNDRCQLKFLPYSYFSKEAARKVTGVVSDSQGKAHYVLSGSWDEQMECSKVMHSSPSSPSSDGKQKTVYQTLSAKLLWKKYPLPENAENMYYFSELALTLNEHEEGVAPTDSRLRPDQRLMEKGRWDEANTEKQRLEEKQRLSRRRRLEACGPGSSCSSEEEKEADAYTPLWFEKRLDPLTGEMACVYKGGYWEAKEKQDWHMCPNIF
inactive: erlotinib -0.019 | [1] -0.254 | [2] 0.08 | [3] 0.032 | [4] -0.039 | [5] -0.077 | [6] -0.075 | [7] 0.037 | [8] -0.01 | IRAK-1-4 Inhibitor I -0.061 | ibrutinib 0 | [9] 0.077 | ralimetinib 0.036 | [10] -0.103 | [11] -0.223 | [12] -0.006 | [13] 0.023 | [14] 0.051 | [15] -0.011 | [16] 0

NFAT5 isoform 5 (UniProt O94916)
inactive: erlotinib -0.06 | [1] -0.012 | [2] 0.016 | [3] -0.036 | [4] 0.049 | [5] -0.008 | [6] -0.012 | [7] -0.006 | [8] 0.02 | IRAK-1-4 Inhibitor I 0.047 | ibrutinib -0.027 | [9] -0.029 | ralimetinib -0.017 | [10] 0.129 | [11] 0.003 | [12] 0.112 | [13] -0.008 | [14] -0.081 | [15] -0.004 | [16] 0.032

OLA1 (UniProt Q9NTK5)
UniProt Q9NTK5, sequence (Q9NTK5 whole entry, looked up): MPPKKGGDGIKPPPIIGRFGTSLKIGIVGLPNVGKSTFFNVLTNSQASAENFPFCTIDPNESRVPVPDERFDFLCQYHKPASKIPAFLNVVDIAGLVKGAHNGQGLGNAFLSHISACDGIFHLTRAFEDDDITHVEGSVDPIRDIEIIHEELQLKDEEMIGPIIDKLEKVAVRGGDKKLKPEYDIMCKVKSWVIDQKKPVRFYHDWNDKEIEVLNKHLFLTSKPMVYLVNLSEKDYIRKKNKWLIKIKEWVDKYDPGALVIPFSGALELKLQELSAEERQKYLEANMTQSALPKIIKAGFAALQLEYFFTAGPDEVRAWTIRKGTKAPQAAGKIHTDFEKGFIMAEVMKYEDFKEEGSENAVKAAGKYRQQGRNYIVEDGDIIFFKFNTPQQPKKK
inactive: erlotinib 0.038 | [1] 0.031 | [2] 0.029 | [3] -0.02 | [4] 0.02 | [5] 0.007 | [6] -0.048 | [7] 0.022 | [8] 0.02 | IRAK-1-4 Inhibitor I -0.02 | ibrutinib 0.009 | [9] -0.002 | ralimetinib 0.015 | [10] 0.03 | [11] 0.02 | [12] -0.023 | [13] 0.023 | [14] -0.004 | [15] 0.029 | [16] 0.014

NFATC1 (UniProt O95644)
UniProt O95644, sequence (O95644 whole entry, looked up): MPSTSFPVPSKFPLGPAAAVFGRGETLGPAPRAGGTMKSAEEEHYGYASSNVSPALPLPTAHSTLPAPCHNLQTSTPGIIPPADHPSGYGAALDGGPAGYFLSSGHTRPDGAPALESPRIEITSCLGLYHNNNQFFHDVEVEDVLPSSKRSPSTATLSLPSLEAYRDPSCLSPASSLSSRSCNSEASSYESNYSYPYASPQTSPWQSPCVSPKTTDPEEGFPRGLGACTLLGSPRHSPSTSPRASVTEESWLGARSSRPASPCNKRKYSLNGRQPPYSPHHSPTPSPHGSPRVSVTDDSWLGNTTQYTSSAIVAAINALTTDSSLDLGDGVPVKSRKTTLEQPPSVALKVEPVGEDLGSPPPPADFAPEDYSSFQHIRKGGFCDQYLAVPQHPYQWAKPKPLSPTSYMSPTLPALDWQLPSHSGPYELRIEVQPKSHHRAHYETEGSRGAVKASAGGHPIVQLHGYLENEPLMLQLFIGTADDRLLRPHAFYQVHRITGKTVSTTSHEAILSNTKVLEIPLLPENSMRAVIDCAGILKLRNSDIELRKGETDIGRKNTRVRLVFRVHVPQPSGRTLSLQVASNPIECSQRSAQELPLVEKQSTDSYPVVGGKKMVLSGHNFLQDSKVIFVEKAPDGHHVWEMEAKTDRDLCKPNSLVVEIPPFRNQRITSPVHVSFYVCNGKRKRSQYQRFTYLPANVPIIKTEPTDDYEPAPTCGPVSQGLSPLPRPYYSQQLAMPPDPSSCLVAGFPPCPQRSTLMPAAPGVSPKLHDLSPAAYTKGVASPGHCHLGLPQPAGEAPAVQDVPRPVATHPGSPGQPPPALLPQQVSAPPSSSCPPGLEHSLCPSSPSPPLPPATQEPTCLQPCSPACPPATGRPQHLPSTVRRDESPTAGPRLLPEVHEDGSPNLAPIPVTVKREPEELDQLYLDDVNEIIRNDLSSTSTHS
inactive: erlotinib -0.002 | [1] -0.431 | [2] 0.045 | [3] -0.04 | [4] -0.02 | [5] 0.065 | [6] 0.009 | [7] 0.044 | [8] 0.092 | IRAK-1-4 Inhibitor I 0.077 | ibrutinib 0.011 | [9] 0.06 | ralimetinib -0.004 | [10] -0.067 | [11] -0.038 | [12] 0.031 | [13] -0.047 | [14] 0.094 | [15] -0.015 | [16] -0.052
